Bioassay records from PubChem.
LASV entry inh = inhibitors of Lassa virus binding or cell entry; Lassa virus pseudotype entry inhibition, cell reporter; Potency, µM (doses to about 37.9 µM), usual class: inhibitors; hit rate 1.2% among 300,000; calls by dose curve; tested in HEK293 cells; further: nearly all actives have a fitted effect of over 50% in size
VACV mCherry inh = vaccinia inhibition (mCherry reporter). Vaccinia virus mCherry reporter infection, fluorescence. Potency, µM (top dose mostly 36.5 µM), actives largely listed as inhibitors. hit rate 0.63% among 310,000; calls by dose curve; tested in A549 cells; further: nearly all actives have a fitted effect of over 35% in size
HCMV antiviral = blocks human cytomegalovirus replication; HFF cells, HCMV-luciferase reporter, 72 h; active compounds read low; hit rate 4.5% among 410,000; activity change, negative = inhibition, % at 57.5 µM; AID 1259415; in the data active means activity change below about -60%; inconclusive means no clear call, values can overlap the other calls; inactive means above about -39%
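Human foreskin fibroblasts infected with luciferase-reporter HCMV at MOI 1 PFU/cell, compounds at two doses. Luciferase measured 72 h post infection; normalized to buffer-only basal and Salinomycin (10uM) controls.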
VACV Venus inh = vaccinia inhibition (Venus reporter); Vaccinia virus Venus reporter expression, fluorescence; Potency, µM (doses to about 36.5 µM), actives largely listed as inhibitors; hit rate 0.46% among 330,000; AID 720580; calls by dose curve; tested in A549 cells; further: nearly all actives have a fitted effect of over 30% in size
HCV inhibitor = HCV inhibition | Potency, µM (series often up to 41.8 µM), hits mostly inhibitors | hit rate 3.4% among 340,000 | Huh7.5.1 HCVcc-Cre infection, luciferase reporter, 44 h | AID 651820; active means well fitted inhibition curve with a large enough effect; inconclusive means small, poorly fitted or top-dose-only effect, or another doubt; inactive means no such curve, though single readings can be large or run the other way
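After 44 h co-culture of compound, cells and HCVcc-Cre (~0.5 moi), substrate is added for 15 min at room temperature and luciferase measured over 15 sec. Cells were seeded at 1,000/well and pre-cultured 4 h.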
MARV entry inh = Marburg virus entry inhibition | Marburg virus pseudotyped entry inhibition, cell reporter | Potency, µM (top dose mostly 37.8 µM), actives largely listed as inhibitors | hit rate 1.8% among 300,000 | AID 540276; calls by dose curve; tested in HEK293 cells
Of the large screens only hits and unclear results are named; the others gave an inactive call. In the library only some 7.8% were active in any assay of this set; here they are far more common.

COc1cc(C(=O)NCC(=O)N/N=C(\C)Cc2ccccc2)cc(OC)c1OC	LASV entry inh inconclusive, HCMV antiviral inconclusive
O=c1oc2ccc(Cl)cc2cc1-c1nnc(Nc2cccc(C(F)(F)F)c2)s1	HCMV antiviral -64
N[C@@H](Cc1ccc(O)cc1)C(=O)NO	none (no result: LASV entry inh, HCMV antiviral, HCV inhibitor, MARV entry inh)
Cc1nc2ccccc2c2oc(C(=O)N3CC(C)CC(C)C3)cc12 (stereo not drawn)	none (no result: LASV entry inh, VACV mCherry inh, VACV Venus inh, MARV entry inh)
Cn1c(=O)c2c(nc(SCCN3CCOCC3)n2Cc2ccccc2)n(C)c1=O	MARV entry inh 1.12µM
O=C(O)CSc1nnc(-c2ccc3c(c2)OCO3)o1	none
COc1ccc(Cl)cc1NC(=O)CSc1ccc2nnc(CCNS(=O)(=O)c3ccccc3)n2n1	none (no result: HCV inhibitor, MARV entry inh)
CC(C)(CO)NC(=O)c1cnn(-c2nccc(-c3ccc4c(c3)OCO4)n2)c1C1CC1	none (no result: LASV entry inh, HCMV antiviral, HCV inhibitor, MARV entry inh)
Cc1ncc2c(c1CNC(=O)c1ccc3c(c1)OCO3)CCN(C(=O)c1coc3c1C(=O)CCC3)C2	none (no result: LASV entry inh, HCMV antiviral, HCV inhibitor, MARV entry inh)
Cc1cccc(OCC(=O)Nc2cccc(OCc3cc(=O)n4cccc(C)c4n3)c2)c1	none (no result: HCV inhibitor, MARV entry inh)
O=C(NC1CCN(Cc2ccccc2)CC1)c1cccc(S(=O)(=O)Nc2ccc(F)cc2)c1	HCMV antiviral -77, HCV inhibitor inconclusive (no result: LASV entry inh, VACV mCherry inh, VACV Venus inh, MARV entry inh)
COc1ccccc1C(=O)N1CCCCC1CCN1CCOCC1 (stereo not drawn)	none (no result: HCV inhibitor)
CN(c1ccc(C(=O)N/N=C/c2cccc([N+](=O)[O-])c2)cc1)S(=O)(=O)c1ccccc1	LASV entry inh inconclusive, HCV inhibitor 12.6µM, MARV entry inh inconclusive
CCOC(=O)c1ccc(NS(=O)(=O)c2cc3c4c(c2)CCN4C(=O)CC3)cc1	LASV entry inh inconclusive, HCMV antiviral -81
COc1ccccc1NS(=O)(=O)c1cccc(NS(=O)(=O)c2cc(C(=O)O)ccc2OC)c1	HCMV antiviral -102
O=C(CN1CCC(NC(=O)c2cccc(F)c2)CC1)Nc1ccc(Br)cc1	HCV inhibitor 10µM
Cn1cc([N+](=O)[O-])c(C(=O)Nc2ccc3c(C(F)(F)F)cc(=O)oc3c2)n1	HCMV antiviral -99.4, HCV inhibitor inconclusive (no result: LASV entry inh, VACV mCherry inh, VACV Venus inh, MARV entry inh)
Cc1ccc(-n2ncc(C(=O)NCCN3CCc4ccccc4C3)c2C2CCN(C(=O)OC(C)(C)C)CC2)cc1	LASV entry inh inconclusive, HCMV antiviral active (no result: HCV inhibitor, MARV entry inh)
COc1cc(C(CC(=O)Nc2cccc(C(C)=O)c2)N2Cc3ccccc3C2=O)cc(OC)c1OC (stereo not drawn)	none (no result: HCV inhibitor, MARV entry inh)
Cc1ccc(/C=C/C(=O)c2ccc(O)cc2)cc1	LASV entry inh 8.9µM, VACV mCherry inh 11µM, MARV entry inh inconclusive
COc1ccccc1NS(=O)(=O)c1cccc(NC(=O)c2ccc3ccccc3n2)c1	LASV entry inh inconclusive, VACV mCherry inh inconclusive, HCMV antiviral -79, HCV inhibitor inconclusive, MARV entry inh inconclusive
CCOC(=O)Cc1csc(NC(=O)/C=C/c2ccccc2Cl)n1	LASV entry inh inconclusive, HCV inhibitor inconclusive, MARV entry inh inconclusive
CC(=O)O[C@@]12CO[C@@H]1C[C@H](OC1OCC(O)C(O)C1O)[C@@]1(C)C(=O)[C@H](O)C3=C(C)[C@@H](OC(=O)[C@H](O)[C@@H](NC(=O)c4ccccc4)c4ccccc4)C[C@@](O)([C@@H](OC(=O)c4ccccc4)C12)C3(C)C (stereo partly drawn)	none (no result: LASV entry inh, MARV entry inh)
COc1ccc(N2CCN(C(=O)COC(=O)CC(NC(N)=O)c3ccc(Cl)cc3)CC2)cc1 (stereo not drawn)	HCMV antiviral -62 (no result: LASV entry inh, HCV inhibitor, MARV entry inh)
CC(C)OP(=O)(OC(C)C)/C(C=O)=N\Nc1ccc([N+](=O)[O-])cc1	HCMV antiviral -90.6, HCV inhibitor inconclusive (no result: LASV entry inh, VACV mCherry inh, VACV Venus inh, MARV entry inh)
COc1ccc(-c2oc3ncn(CCN4CCOCC4)c(=N)c3c2-c2ccc(OC)cc2)cc1	LASV entry inh inconclusive, HCMV antiviral inconclusive, HCV inhibitor 12.6µM, MARV entry inh 16.4µM (no result: VACV mCherry inh, VACV Venus inh)
CCCc1ccc(S(=O)(=O)N2CCC(Oc3ccc(-n4cnnn4)cc3)CC2)cc1	LASV entry inh inconclusive (no result: HCV inhibitor)
CCOc1cc(CNCc2cc(OC)cc(OC)c2)ccc1OC	LASV entry inh inconclusive, HCV inhibitor 0.56µM, MARV entry inh inconclusive
CC(=O)c1c(C)[nH]c(C(=O)OCC(=O)NCCCc2ccccc2)c1C	HCV inhibitor inconclusive (no result: LASV entry inh, VACV mCherry inh, VACV Venus inh, MARV entry inh)
COc1ccc(C(=O)NC(Nc2ccc(C)cc2)C(Cl)(Cl)Cl)cc1 (stereo not drawn)	HCMV antiviral -72, HCV inhibitor inconclusive, MARV entry inh inconclusive
COC(=O)[C@@H]1CCCN1Cc1ccc2c(c1)CN(Cc1nccs1)CCO2	none (no result: LASV entry inh, HCMV antiviral, HCV inhibitor, MARV entry inh)
CCCCc1ccc(NC(=S)Nc2ccc(Cl)c(S(=O)(=O)N(C)C)c2)cc1	LASV entry inh inconclusive, HCMV antiviral -63, HCV inhibitor inconclusive, MARV entry inh inconclusive
